# According to the supplement of paper PMC13380429:
# Columns and labels:
# [1] = test system: Vero E6 infected with SARS-CoV-2; experiment: morphology score (similarity to uninfected cells); higher = more like uninfected cells; details: 24 h
# [2] = test system: Vero E6 infected with SARS-CoV-2; experiment: SARS-CoV-2 infection rate relative to infected DMSO; higher = more infection, active = 60 or less; details: 24 h
SMILES,morphology score [1],SARS-CoV-2 infection rate [2]
O=C(Nc1cc(Oc2cc(F)c(NC(=O)C3(C(=O)Nc4ccc(F)cc4)CC3)cc2F)ccn1)C1CC1 [altiratinib] (10 µM),0.122,88.5% (inactive)
COc1cccc2c1C(=O)c1c(O)c3c(c(O)c1C2=O)C[C@@](O)(/C(CO)=N/NC(=O)CCCCCN1C(=O)C=CC1=O)C[C@@H]3O[C@H]1C[C@H](N)[C@H](O)[C@H](C)O1 [aldoxorubicin] (0.833333 µM),-0.0766,109% (inactive)
COc1nccc(-c2c(-c3ccc(F)cc3)ncn2[C@H]2CC[C@H](O)CC2)n1 (10 µM),0.396,85% (inactive)
Oc1cc(O)c2c(c1)O[C@H](c1ccc(O)c(O)c1)[C@H](O)[C@H]2c1c(O)cc(O)c2c1O[C@H](c1ccc(O)c(O)c1)[C@H](O)C2 [procyanidin-B-2] (10 µM),0.114,106% (inactive)
CN1CCC(=C2c3ccccc3CC(=O)c3sccc32)CC1 [ketotifen] (10 µM),0.144,101% (inactive)
C[N+]1(C)CCC(OC(=O)C(c2ccccc2)c2ccccc2)CC1 (10 µM),0.103,114% (inactive)
O=C(Nc1ccccc1-c1cn2c(CN3CCNCC3)csc2n1)c1cnc2ccccc2n1 (0.833333 µM),0.075,114% (inactive)
Cc1cn2nc([C@@H]3CCCCN3C(=O)c3cc(Cl)ccc3NS(C)(=O)=O)cc2nc1N1CC[C@H](N)C1 [presatovir] (10 µM),0.215,89% (inactive)
Cc1cccc(-c2[nH]c(CNc3ccccc3F)nc2-c2ccc3ncnn3c2)n1 (10 µM),0.295,109% (inactive)
COCCNC(=O)COc1ccc(OCCNC[C@H](O)COc2ccccc2)cc1 (10 µM),0.0156,102% (inactive)
CCS(=O)(=O)N1CC(CC#N)(n2cc(-c3ncnc4[nH]ccc34)cn2)C1 [baricitinib] (10 µM),0.418,112% (inactive)
C[C@]12CC[C@@H]3c4ccc(O)cc4CC[C@H]3[C@@H]1CC[C@@H]2OC(=O)CCC1CCCC1 [estradiol-cypionate] (10 µM),-0.002,99% (inactive)
CS(=O)(=O)c1ccc(-c2cc(Br)sc2-c2ccc(F)cc2)cc1 (10 µM),0.0351,104% (inactive)
COc1cc(OCc2cccc(-c3ccccc3)c2C)cc(OC)c1CN1CCCC[C@H]1C(=O)O [PD1-PDL-inhibitor-1] (10 µM),0.00556,95% (inactive)
Cc1cc(N2CCCCC2)nc2ccccc12 (10 µM),0.282,93% (inactive)
NC(=O)Nc1sc(-c2ccc(F)cc2)cc1C(N)=O (0.833333 µM),0.0683,95.5% (inactive)
C#C[C@]1(O)CC[C@H]2[C@@H]3CCc4cc(OC)ccc4[C@H]3CC[C@@]21C [mestranol] (10 µM),-0.00302,110% (inactive)
CCCOC(=O)c1ccc(O)cc1 [propyl 4-hydroxybenzoate] (10 µM),-0.0462,111% (inactive)
C[C@H]1C[C@H]2[C@@H]3CCC4=CC(=O)C=C[C@]4(C)[C@@]3(Cl)[C@@H](O)C[C@]2(C)[C@@]1(O)C(=O)CO [beclomethasone] (10 µM),0.101,89.5% (inactive)
COc1cc2c(CCNC(C)=O)c[nH]c2cc1Cl [6-chloromelatonin] (10 µM),0.0228,104% (inactive)

SMILES,morphology score [1],SARS-CoV-2 infection rate [2]
CCN(C)C(=O)Oc1cccc([C@H](C)N(C)C)c1 [rivastigmine] (10 µM),0.136,101% (inactive)
CC(=O)OCC(=O)NCCCOc1cccc(CN2CCCCC2)c1 [roxatidine-acetate] (10 µM),0.0141,110% (inactive)
CC(C)NCC(O)c1ccc(N)c(C#N)c1 (stereo not drawn) [cimaterol] (10 µM),-0.059,104% (inactive)
CC(=O)N1CCN(CCOc2ccc(C3CCN(C4=Nn5c(nnc5C(F)(F)F)CC4)CC3)cc2)CC1 (0.833333 µM),0.0218,98.5% (inactive)
CC(C)(Sc1ccncc1-c1ccc(C#N)c2ccccc12)C(=O)O [verinurad] (10 µM),0.122,98% (inactive)
CO[C@@H]1[C@@H](O[C@@H]2O[C@H](C)[C@@H](O[C@H]3C[C@@](C)(O)[C@@H](OC(=O)CC(C)C)[C@H](C)O3)[C@H](N(C)C)[C@H]2O)[C@@H](CC=O)C[C@@H](C)[C@@H](O)/C=C/C=C/C[C@@H](C)OC(=O)C[C@H]1OC(C)=O [josamycin] (10 µM),-0.0313,113% (inactive)
Cc1c(NC(=O)OC[C@@H]2COCCN2)cn2ncnc(Nc3ccc4c(cnn4Cc4cccc(F)c4)c3)c12 (0.833333 µM),-0.105,102% (inactive)
O=P(O)(O)C(Cl)(Cl)P(=O)(O)O [clodronic-acid] (10 µM),-0.00847,92% (inactive)
COc1ccc(/C=C/CCCCOc2ccc(C(=O)c3cccc(C(=O)O)c3)cc2CCC(=O)O)cc1 (10 µM),0.0773,95% (inactive)
CC(C)CN(C[C@@H](O)[C@H](Cc1ccccc1)NC(=O)O[C@H]1CCOC1)S(=O)(=O)c1ccc(N)cc1 [amprenavir] (10 µM),0.0911,110% (inactive)
CCCN(CCC)C(=O)C(CCC(=O)O)NC(=O)c1ccccc1 (stereo not drawn) [proglumide] (10 µM),0.0817,107% (inactive)
C1COC(NC(C2CC2)C2CC2)=N1 [rilmenidine] (10 µM),-0.0313,99.5% (inactive)
CCNC(=O)CCC/C=C\C[C@@H]1[C@@H](/C=C/[C@@H](O)CCc2ccccc2)[C@H](O)C[C@@H]1O [bimatoprost] (10 µM),0.0397,103% (inactive)
CC#C[C@@H](CC(=O)O)c1ccc(OCc2cccc(-c3ccc(C(F)(F)F)cc3)c2)cc1 (10 µM),0.0803,108% (inactive)
Cc1c[nH]c(=O)n(CCCN2CCN(c3ccccc3OCC(F)(F)F)CC2)c1=O (10 µM),0.0456,111% (inactive)
COc1cc(C(=O)N2CCOCC2)cc(OC)c1OC [trimetozine] (10 µM),-0.0638,113% (inactive)
CC(C)(C)NCC(O)c1cc(O)cc(O)c1 (stereo not drawn) (10 µM),0.0272,113% (inactive)
CC1CS(=O)(=O)CCN1/N=C/c1ccc([N+](=O)[O-])o1 (stereo not drawn) [nifurtimox] (10 µM),0.0407,102% (inactive)
O=c1cc[nH]c(=O)[nH]1 [uracil] (10 µM),-0.002,108% (inactive)
COc1ccc(C(C)(C)C)cc1CN[C@H]1C2CCN(CC2)[C@H]1C(c1ccccc1)c1ccccc1 [maropitant] (0.833333 µM),0.103,104% (inactive)

SMILES,morphology score [1],SARS-CoV-2 infection rate [2]
CC1(C)CCC(C)(C)c2cc(C(=O)Nc3ccc(C(=O)O)cc3)ccc21 (10 µM),-0.326,112% (inactive)
Cc1cc(-c2ccc(CC(=O)Nc3ccc(-c4cccnc4)cc3)cc2)ccn1 (10 µM),0.392,75.5% (inactive)
N[C@@H](CC(=O)Nc1ccc(Oc2cc(F)c(F)cc2Br)cc1)C(=O)O (10 µM),0.233,98% (inactive)
O=C(O)c1cc(O)c(O)c(O)c1 [gallic-acid] (10 µM),-0.19,110% (inactive)
C[n+]1cc2c3c(ccc2c2ccc4cc5c(cc4c21)OCO5)OCO3 [sanguinarium-chloride] (10 µM),-0.0249,94.5% (inactive)
CS(=O)(=O)c1ccc(-c2cnc(N)c(C(=O)Nc3ccccc3)n2)cc1 (10 µM),0.278,87% (inactive)
CN1C(=O)N(c2cc(Cl)cc(Cl)c2)C(=O)[C@]12CN(c1ccc(C(=O)O)cn1)C[C@H]2c1ccc(C#N)cc1 (10 µM),0.0204,114% (inactive)
CC(C)(C)NC[C@H](O)COc1cccc2c1CCCC2=O [levobunolol] (10 µM),0.0302,108% (inactive)
CCN(CC)Cc1nccn1-c1ccc([N+](=O)[O-])cc1C(=O)c1ccccc1Cl [nizofenone] (10 µM),0.148,98% (inactive)
CC(=O)NC[C@H]1CN(c2ccc(-c3ccc(CNCc4cnn[nH]4)cc3)c(F)c2)C(=O)O1 [radezolid] (10 µM),0.0332,110% (inactive)
O=C(O)C1CN(Cc2ccc(-c3nc4cc(Cc5ccccc5F)ccc4s3)c(F)c2)C1 (10 µM),-0.0698,113% (inactive)
CN1C(C(=O)Nc2ccccn2)=C(O)c2sc(Cl)cc2S1(=O)=O [lornoxicam] (10 µM),0.00915,97% (inactive)
CCN(CC)CCOC(=O)C(c1ccccc1)C1CCCCC1 (stereo not drawn) [drofenine] (10 µM),0.275,99.5% (inactive)
CCCCCCOC(=O)NC(=N)c1ccc(NCc2nc3cc(C(=O)N(CCC(=O)OCC)c4ccccn4)ccc3n2C)cc1 [dabigatran-etexilate] (10 µM),0.027,98.5% (inactive)
CC(C(=O)O)c1ccc(C(=O)c2cccs2)cc1 (stereo not drawn) [suprofen] (10 µM),0.123,108% (inactive)
Cc1cc(C(=O)Nc2nc3cccc(Cl)c3n2[C@@H]2CCCCN(C(=O)/C=C/CN(C)C)C2)ccn1 (0.833333 µM),-0.2,110% (inactive)
COc1cc(Oc2ccnc3cc(OC)c(OC)cc23)ccc1NC(=O)NC(C)c1nccs1 (stereo not drawn) (10 µM),0.332,101% (inactive)
CSc1nc(NC2CCCC2)c([N+](=O)[O-])c(NC2CCCC2)n1 (10 µM),0.349,88% (inactive)
Cc1noc(C)c1-c1ccc(-c2cc(C(N)=O)c(NC(N)=O)s2)c(O[C@H]2CCNC2)c1 (10 µM),0.0267,104% (inactive)
